Experiments:
Assay in all cases: PBM binding z-score (relative to random genomic background probes); higher = stronger binding; sequences stand for … in GC…GCGATTGACAGCGTAGAATGAAGG
[1] = system: RARb homodimer (NR concentration 270 nM)
Summary of the method: (§1)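 Scanned fluorescence from custom Agilent 4×180K protein-binding microarrays was regression-normalized. Binding z-scores use random background probes as reference. Ligand-free nuclear receptor dimers were incubated on the arrays for 1 h and detected with antibodies against each partner (one per run).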

[2] = system: RARg:RXRa (NR concentration 270 nM, RXRa partner concentration 90 nM)
Summary of the method: as §1

[3] = system: RARg homodimer (NR concentration 270 nM)
Summary of the method: as §1

[4] = system: RXRa DBDmut IVT, anti-RXR (DBD mutation: RXRa K156A/R161A, NR concentration 90 nM)
Summary of the method: as §1

[5] = system: RXRa homodimer (NR concentration 180 nM)
Summary of the method: as §1

[6] = system: THRa:RXRa (NR concentration 90 nM, RXRa partner concentration 90 nM)
Summary of the method: as §1

[7] = system: THRa homodimer (NR concentration 90 nM)
Summary of the method: as §1

[8] = system: VDR homodimer (NR concentration 270 nM)
Summary of the method: as §1

Sequence	PBM binding z-score [1]	PBM binding z-score [2]	PBM binding z-score [3]	PBM binding z-score [4]	PBM binding z-score [5]	PBM binding z-score [6]	PBM binding z-score [7]	PBM binding z-score [8]
TCTGCTAGGTGAACGATGGTCAGCTAATCTGCTA	0.159	0.144	0.337	-0.282	0.0585	0.529	-0.885	-0.782
CCTTACGGGTCATTGACAGGTTATAGCATTTGGA	3.04	5.75	3.8	2.9	5.07	2.91	0.494	1.67
CCGAGTGGGGCAAAGGTTACCATACTCAGTACGA	2.45	3.55	1.75	0.25	3.67	1.86	-0.359	0.16
CTCGAAAGGTCGTGCTCAAGTGAGTATACCAAAC	2.33	4.27	3.66	2.31	4.62	2.31	-0.0165	1.15
TAGCCGAGGTCATGCGGGCCAGTATAGTGTCGGC	4.39	6.21	5.83	3.81	6.86	4.36	2.99	4.62
CCGACTGGGGCAAAGGTTAGCATACTCAGTACGA	1.56	2.76	1.55	0.057	2.79	0.962	-0.171	-0.381
ATCTCTAAGTAAAGATAGTTCAGTGAATGCAAAT	0.667	0.945	0.889	0.232	0.538	0.429	-0.328	0.578
CCTCGGAGGACAGACGGTCAGAGCTGTCCGCTTT	0.948	0.15	1.12	-0.152	-0.87	-0.0863	-0.156	-0.276
CAAACTAGGTCACCGGAAGGCCAAAGTCCGCATG	3.78	5.9	5.62	1.55	3.59	3.53	1.43	0.943
TCATATAGGTAAACAGGTGAAAGGCCGTAAGTTA	1.29	0.793	0.375	1.61	1.2	0.682	0.262	0.499
TTACCGAGGTGAAGGTCGTTGATCCCTCTGTAGA	1.72	1.58	1.02	-0.12	2	2.66	1.16	0.99
TCTATTAGTTGAAGGGAAACCGACGAGTCCGTTT	-0.0745	-0.0691	-0.0615	1.6	0.396	-0.149	0.214	1.19
CCTCGGATGACAACAGGAGGTCAGAGCTGCCAGA	3	2.24	1.91	-0.48	2.01	1.92	0.407	0.749
TCGAGTAGGTTAGGGGCATTCAGAATGGCGTCGA	0.976	0.269	0.406	0.45	0.658	0.87	0.0711	0.98
ACTTACGGGTCAACGAGGTTATTGCACGCGTATA	3.55	5.66	4.9	3.01	6.27	4.05	1.2	4.35
TGTCAAAGTTCAGAGGTAACGTAAGTATCCACAC	3.02	4.64	4.84	3.01	4.22	2.53	0.262	2.11
TCCTGTAGATCAACAGGAGGTTAAGAAAGATCGA	0.374	0.894	0.158	-0.0672	0.88	0.931	-0.958	-0.104
CTACCAAGGTGAACAAGCTCGTTGATTACTATTC	0.567	0.606	0.761	0.373	0.526	1.63	0.878	-0.237
TGAATGAGGTTAAAGATCAGTGAACGTGGCGTCG	0.903	2.48	1.37	1.33	3.74	2.58	0.429	0.435

Sequence	PBM binding z-score [1]	PBM binding z-score [2]	PBM binding z-score [3]	PBM binding z-score [4]	PBM binding z-score [5]	PBM binding z-score [6]	PBM binding z-score [7]	PBM binding z-score [8]
CGTCAAAGTGCAAGGTAACGTAACAGAAAGCAGC	0.846	0.771	1.24	1.21	0.508	1.08	0.0291	0.017
AATACAGGGCCACTAGGCCAGAGTAGGTACGAAT	0.294	0.551	0.711	-0.4	0.289	-0.0637	-0.308	0.318
ACTATTAGTTGACTTAGGGCAACCGTTACGACGC	1.34	0.618	0.892	1.01	0.622	1.53	0.619	0.195
TCTTGTAGATCAAAGGTTAAGAAGGCCGAAGCCT	1.58	1.95	0.702	0.627	3.37	1.51	-0.402	0.0638
ACCGACAGGTGATGAAGGTAACTCAGGCTATCAT	0.0533	0.16	0.23	-0.271	0.299	0.649	-0.149	-0.217
CAAACTAGGTTACAGAGGTCAAAGTCCGTGCGTA	4.97	6.01	5.51	2.53	7.1	4.14	2.24	5.09
CGAACCAGGTCATCCAGGACAGTGAATACATTGA	3.03	4.28	4.8	2.81	3.95	4.15	2.93	2.75
CGAACTAGGGCATTGACAGGACAGTGAATAGTAA	0.812	1.07	1.13	0.467	0.388	0.559	-0.0936	0.137
GCTACAGGGTCAGCTAGAGGCCAGAGTATGGAAA	3.3	6.74	5.02	1.48	4.32	3.23	0.349	0.386
TCATATAGGTAAAAGGTGAAAGTGGGTGTGGTAA	2.35	2.16	1.01	1.87	3.15	2.07	1.12	0.877
ACTAGTTGGTCAGCTGAGGTCATACACAATTCGG	3.89	3.68	3.38	1.89	3.86	4.94	4.75	4.31
CAAACTAGTTCAAGGTCAAAGTCGGTTTGTGCCA	4.53	4.97	4.53	3.32	4.79	4.05	4.02	4.9
CCGACTGGGGCATTAGGTTACCATAAGCCAGCCC	0.851	0.715	0.58	-0.386	0.21	0.535	0.0828	-0.601
AGCCAAAGTTCACTAGGTAACGTAAGATTCAGCT	3.85	4.99	5.83	4.29	3.74	1.91	-0.25	3.46
ACACGGAGGACAAAGGTCAGAGCTACGCCAGTGA	4.59	6.1	5.24	1.57	5.15	3.56	0.702	1.17
AATACAGGGTCATCGTAGGCCGGAGTACGCACAG	3.49	5.55	5.08	3.69	6.23	4.13	1.46	3.63
ACCATTAGTTGAGACGAGGGCAACCGATAGGTTG	1.3	0.676	0.629	0.383	0.669	2.63	0.525	1.04
CCTAGCAGTCCAATCTGGGTCACTCAAGGCTTGA	2.02	0.766	0.694	0.516	0.768	2.86	0.629	0.187
TCAGCTAGGTCAACGATGGTCAGCTAATCTGCTA	3.49	3.89	4.83	1.11	2.49	2.88	0.578	-0.3

Sequence	PBM binding z-score [1]	PBM binding z-score [2]	PBM binding z-score [3]	PBM binding z-score [4]	PBM binding z-score [5]	PBM binding z-score [6]	PBM binding z-score [7]	PBM binding z-score [8]
TTGAGTAGGTTAGTCGGGGCATTCAGCCAACATA	0.969	0.218	0.145	0.265	0.0452	1.43	0.699	1.25
CCTATTAGTTGACCACAAGGGCAACCGAAGCTCG	1.95	1.15	1.01	0.553	0.829	1.23	0.878	1.01
AGAATGAGGTTATTAAGATCAGGTAATTGCGGTC	1.14	1.13	0.895	1.8	1.87	2.5	1.2	1.13
ACTAGTTGGTCAGCTTAGGTCACACACAATTCGG	3.68	2.59	3.19	0.83	1.69	4.33	3.55	0.863
TATACAGGGTCAAAGGCCGGAGTACGAATGTCGA	3.45	5.49	4.9	2.94	6.66	3.34	0.872	3.02
CGAACTAGGTCATTCAGGACAGTGAATACATTGA	2.72	3.7	4.69	2.77	2.8	3.63	2.13	2.27
ACAGACAGGTGATGATGGTAACTCAGGCTATCAT	0.184	0.343	0.369	-0.173	0.335	0.48	0.015	0.157
TCTCGGAGGACACGAAAGGTCAGAGCGCGACATC	4.91	5.18	5.35	1.09	4.3	3.82	1.12	1.22
GCCCGGAGGACAAGGTCAGAGCTTTGTCCGTAGA	3.19	2.99	3.62	0.344	2.04	2.92	1.67	0.864
GGAACGAGAGCAAAGTTGATAGCATCTGTCGACG	-0.806	-0.113	-0.0315	-0.36	0.334	-0.711	-1.35	-0.396
CTCGAAAGGTCGTGCTCCGGTGAGTATACCAAAC	3.04	5.03	3.94	2.08	5.18	3.06	0.517	1.26
TAGCCTAGGTCAAGGGCCAGTATACCACGCGAAC	3.4	4.09	4.75	0.34	3.58	2.78	0.832	0.272
GATACAGGGTCAGCTCGAGGCCAGAGTATGGAAA	3.45	6.05	4.74	1.23	4.4	3.83	0.628	0.917
GCGACGGGGGCAAAGCAGGTTACCATAAGGTTGG	2.24	3.47	3.11	2.62	2.73	4.56	1.23	2.8
TATACAGGGTCAAAGGCCAGAGAACGAATGTCGA	3.31	5.7	5.34	2.75	7.14	3.4	0.635	2.34
TCTAGCAGGCCAGAGGTTCACTCAAGAGGTACGG	0.483	0.466	0.306	0.415	0.756	0.0642	-0.939	1.54
GATACAGCGTCAAGGCCAGAGTACGCGTATTGAT	-0.276	-0.245	0.129	-0.11	-0.253	-0.179	-0.406	0.0516
AGTCAAAGTTCATCTAGGTAACGTATGATATGCT	3.98	5.57	6	4.68	4.58	3.23	0.203	5.23

Reference: the supplement of paper PMC6555819
